# Measurements reported in the supplement of paper PMC4466140.
# Biological target: AgAbp1
# Experiment: SPOT peptide array binding signal intensity (averaged, normalized) (arbitrary units (background-subtracted, floor 0; scale differs between SH3 domains)); higher = stronger binding of the SH3 domain to the peptide
# Procedure, shortened: (§1)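 SH3 domains from four yeast species were expressed as GST fusions in E. coli BL21(DE3) and purified on glutathione Sepharose. Each was incubated at 10 μg/ml overnight at 4°C in TBS-based blocking buffer on cellulose membranes bearing synthetic 15-mer peptides, in which serines replaced cysteines. Bound protein was detected with anti-GST antibody, an HRP anti-mouse secondary and luminol, then imaged and quantified with Genespotter. The binding signal is the normalized, background-subtracted spot intensity averaged over replicates, in arbitrary units that are not the same from one domain to another.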
row,Binder,SPOT peptide array binding signal intensity
1,PKRRAPPPVPKKPSS,5860

# Biological target: AgBbc1
# Experiment: as above
# Procedure, shortened: as §1
row,Binder,SPOT peptide array binding signal intensity
1,PKRRAPPPVPKKPSS,1440

# Biological target: AgBem1-D1
# Experiment: as above
# Procedure, shortened: as §1
row,Binder,SPOT peptide array binding signal intensity
1,PKRRAPPPVPKKPSS,221

# Biological target: AgBzz1-D1
# Experiment: as above
# Procedure, shortened: as §1
row,Binder,SPOT peptide array binding signal intensity
1,PKRRAPPPVPKKPSS,2030

# Biological target: AgBzz1-D2
# Experiment: as above
# Procedure, shortened: as §1
row,Binder,SPOT peptide array binding signal intensity
1,PKRRAPPPVPKKPSS,987

# Biological target: AgCyk3
# Experiment: as above
# Procedure, shortened: as §1
row,Binder,SPOT peptide array binding signal intensity
1,PKRRAPPPVPKKPSS,1

# Biological target: AgFus1
# Experiment: as above
# Procedure, shortened: as §1
row,Binder,SPOT peptide array binding signal intensity
1,PKRRAPPPVPKKPSS,21.5

# Biological target: AgHof1
# Experiment: as above
# Procedure, shortened: as §1
row,Binder,SPOT peptide array binding signal intensity
1,PKRRAPPPVPKKPSS,530

# Biological target: AgHse1
# Experiment: as above
# Procedure, shortened: as §1
row,Binder,SPOT peptide array binding signal intensity
1,PKRRAPPPVPKKPSS,122

# Biological target: AgLsb1
# Experiment: as above
# Procedure, shortened: as §1
row,Binder,SPOT peptide array binding signal intensity
1,PKRRAPPPVPKKPSS,784

# Biological target: AgLsb4
# Experiment: as above
# Procedure, shortened: as §1
row,Binder,SPOT peptide array binding signal intensity
1,PKRRAPPPVPKKPSS,158

# Biological target: AgMyo5
# Experiment: as above
# Procedure, shortened: as §1
row,Binder,SPOT peptide array binding signal intensity
1,PKRRAPPPVPKKPSS,73.5

# Biological target: AgNbp2
# Experiment: as above
# Procedure, shortened: as §1
row,Binder,SPOT peptide array binding signal intensity
1,PKRRAPPPVPKKPSS,5620

# Biological target: AgRvs167
# Experiment: as above
# Procedure, shortened: as §1
row,Binder,SPOT peptide array binding signal intensity
1,PKRRAPPPVPKKPSS,100

# Biological target: AgSho1
# Experiment: as above
# Procedure, shortened: as §1
row,Binder,SPOT peptide array binding signal intensity
1,PKRRAPPPVPKKPSS,479

# Biological target: AgSla1-D1-D2
# Experiment: as above
# Procedure, shortened: as §1
row,Binder,SPOT peptide array binding signal intensity
1,PKRRAPPPVPKKPSS,96

# Biological target: AgSla1-D3
# Experiment: as above
# Procedure, shortened: as §1
row,Binder,SPOT peptide array binding signal intensity
1,PKRRAPPPVPKKPSS,856

# Biological target: CaAbp1-D1
# Experiment: as above
# Procedure, shortened: as §1
row,Binder,SPOT peptide array binding signal intensity
1,PKRRAPPPVPKKPSS,2910

# Biological target: CaAbp1-D2
# Experiment: as above
# Procedure, shortened: as §1
row,Binder,SPOT peptide array binding signal intensity
1,PKRRAPPPVPKKPSS,5120

# Biological target: CaBbc1
# Experiment: as above
# Procedure, shortened: as §1
row,Binder,SPOT peptide array binding signal intensity
1,PKRRAPPPVPKKPSS,1940

# Biological target: CaBem1-D1
# Experiment: as above
# Procedure, shortened: as §1
row,Binder,SPOT peptide array binding signal intensity
1,PKRRAPPPVPKKPSS,110

# Biological target: CaBzz1-D1
# Experiment: as above
# Procedure, shortened: as §1
row,Binder,SPOT peptide array binding signal intensity
1,PKRRAPPPVPKKPSS,6700

# Biological target: CaBzz1-D2
# Experiment: as above
# Procedure, shortened: as §1
row,Binder,SPOT peptide array binding signal intensity
1,PKRRAPPPVPKKPSS,5750

# Biological target: CaCyk3
# Experiment: as above
# Procedure, shortened: as §1
row,Binder,SPOT peptide array binding signal intensity
1,PKRRAPPPVPKKPSS,142

# Biological target: CaFus1
# Experiment: as above
# Procedure, shortened: as §1
row,Binder,SPOT peptide array binding signal intensity
1,PKRRAPPPVPKKPSS,188

# Biological target: CaHof1
# Experiment: as above
# Procedure, shortened: as §1
row,Binder,SPOT peptide array binding signal intensity
1,PKRRAPPPVPKKPSS,0.5

# Biological target: CaHse1
# Experiment: as above
# Procedure, shortened: as §1
row,Binder,SPOT peptide array binding signal intensity
1,PKRRAPPPVPKKPSS,788

# Biological target: CaLsb1
# Experiment: as above
# Procedure, shortened: as §1
row,Binder,SPOT peptide array binding signal intensity
1,PKRRAPPPVPKKPSS,0.5

# Biological target: CaLsb4
# Experiment: as above
# Procedure, shortened: as §1
row,Binder,SPOT peptide array binding signal intensity
1,PKRRAPPPVPKKPSS,2470

# Biological target: CaMyo5
# Experiment: as above
# Procedure, shortened: as §1
row,Binder,SPOT peptide array binding signal intensity
1,PKRRAPPPVPKKPSS,2

# Biological target: CaNbp2
# Experiment: as above
# Procedure, shortened: as §1
row,Binder,SPOT peptide array binding signal intensity
1,PKRRAPPPVPKKPSS,3070

# Biological target: CaRvs167
# Experiment: as above
# Procedure, shortened: as §1
row,Binder,SPOT peptide array binding signal intensity
1,PKRRAPPPVPKKPSS,104

# Biological target: CaRvs167-3
# Experiment: as above
# Procedure, shortened: as §1
row,Binder,SPOT peptide array binding signal intensity
1,PKRRAPPPVPKKPSS,7.5

# Biological target: CaSho1
# Experiment: as above
# Procedure, shortened: as §1
row,Binder,SPOT peptide array binding signal intensity
1,PKRRAPPPVPKKPSS,93

# Biological target: CaSla1-D1-D2
# Experiment: as above
# Procedure, shortened: as §1
row,Binder,SPOT peptide array binding signal intensity
1,PKRRAPPPVPKKPSS,3270

# Biological target: CaSla1-D3
# Experiment: as above
# Procedure, shortened: as §1
row,Binder,SPOT peptide array binding signal intensity
1,PKRRAPPPVPKKPSS,1040

# Biological target: ScAbp1
# Experiment: as above
# Procedure, shortened: as §1
row,Binder,SPOT peptide array binding signal intensity
1,PKRRAPPPVPKKPSS,3020

# Biological target: ScBbc1
# Experiment: as above
# Procedure, shortened: as §1
row,Binder,SPOT peptide array binding signal intensity
1,PKRRAPPPVPKKPSS,651

# Biological target: ScBem1-D1
# Experiment: as above
# Procedure, shortened: as §1
row,Binder,SPOT peptide array binding signal intensity
1,PKRRAPPPVPKKPSS,40

# Biological target: ScBzz1-D1
# Experiment: as above
# Procedure, shortened: as §1
row,Binder,SPOT peptide array binding signal intensity
1,PKRRAPPPVPKKPSS,2560

# Biological target: ScBzz1-D2
# Experiment: as above
# Procedure, shortened: as §1
row,Binder,SPOT peptide array binding signal intensity
1,PKRRAPPPVPKKPSS,83.5

# Biological target: ScCyk3
# Experiment: as above
# Procedure, shortened: as §1
row,Binder,SPOT peptide array binding signal intensity
1,PKRRAPPPVPKKPSS,6

# Biological target: ScFus1
# Experiment: as above
# Procedure, shortened: as §1
row,Binder,SPOT peptide array binding signal intensity
1,PKRRAPPPVPKKPSS,14

# Biological target: ScHof1
# Experiment: as above
# Procedure, shortened: as §1
row,Binder,SPOT peptide array binding signal intensity
1,PKRRAPPPVPKKPSS,≤ 0

# Biological target: ScHse1
# Experiment: as above
# Procedure, shortened: as §1
row,Binder,SPOT peptide array binding signal intensity
1,PKRRAPPPVPKKPSS,326

# Biological target: ScLsb1
# Experiment: as above
# Procedure, shortened: as §1
row,Binder,SPOT peptide array binding signal intensity
1,PKRRAPPPVPKKPSS,488

# Biological target: ScLsb2
# Experiment: as above
# Procedure, shortened: as §1
row,Binder,SPOT peptide array binding signal intensity
1,PKRRAPPPVPKKPSS,800

# Biological target: ScLsb3
# Experiment: as above
# Procedure, shortened: as §1
row,Binder,SPOT peptide array binding signal intensity
1,PKRRAPPPVPKKPSS,4240

# Biological target: ScLsb4
# Experiment: as above
# Procedure, shortened: as §1
row,Binder,SPOT peptide array binding signal intensity
1,PKRRAPPPVPKKPSS,78.5

# Biological target: ScMyo3
# Experiment: as above
# Procedure, shortened: as §1
row,Binder,SPOT peptide array binding signal intensity
1,PKRRAPPPVPKKPSS,865

# Biological target: ScMyo5
# Experiment: as above
# Procedure, shortened: as §1
row,Binder,SPOT peptide array binding signal intensity
1,PKRRAPPPVPKKPSS,436

# Biological target: ScNbp2
# Experiment: as above
# Procedure, shortened: as §1
row,Binder,SPOT peptide array binding signal intensity
1,PKRRAPPPVPKKPSS,5110

# Biological target: ScPex13
# Experiment: as above
# Procedure, shortened: as §1
row,Binder,SPOT peptide array binding signal intensity
1,PKRRAPPPVPKKPSS,560

# Biological target: ScRvs167
# Experiment: as above
# Procedure, shortened: as §1
row,Binder,SPOT peptide array binding signal intensity
1,PKRRAPPPVPKKPSS,1250

# Biological target: ScSho1
# Experiment: as above
# Procedure, shortened: as §1
row,Binder,SPOT peptide array binding signal intensity
1,PKRRAPPPVPKKPSS,1580

# Biological target: ScSla1-D1-D2
# Experiment: as above
# Procedure, shortened: as §1
row,Binder,SPOT peptide array binding signal intensity
1,PKRRAPPPVPKKPSS,3720

# Biological target: ScSla1-D3
# Experiment: as above
# Procedure, shortened: as §1
row,Binder,SPOT peptide array binding signal intensity
1,PKRRAPPPVPKKPSS,1510

# Biological target: SpAbp1-D1
# Experiment: as above
# Procedure, shortened: as §1
row,Binder,SPOT peptide array binding signal intensity
1,PKRRAPPPVPKKPSS,1910

# Biological target: SpBbc1
# Experiment: as above
# Procedure, shortened: as §1
row,Binder,SPOT peptide array binding signal intensity
1,PKRRAPPPVPKKPSS,144

# Biological target: SpBzz1-D1
# Experiment: as above
# Procedure, shortened: as §1
row,Binder,SPOT peptide array binding signal intensity
1,PKRRAPPPVPKKPSS,2040

# Biological target: SpBzz1-D2
# Experiment: as above
# Procedure, shortened: as §1
row,Binder,SPOT peptide array binding signal intensity
1,PKRRAPPPVPKKPSS,863

# Biological target: SpCyk3
# Experiment: as above
# Procedure, shortened: as §1
row,Binder,SPOT peptide array binding signal intensity
1,PKRRAPPPVPKKPSS,2.5

# Biological target: SpHof1
# Experiment: as above
# Procedure, shortened: as §1
row,Binder,SPOT peptide array binding signal intensity
1,PKRRAPPPVPKKPSS,165

# Biological target: SpHof1-2
# Experiment: as above
# Procedure, shortened: as §1
row,Binder,SPOT peptide array binding signal intensity
1,PKRRAPPPVPKKPSS,21

# Biological target: SpHof1-3
# Experiment: as above
# Procedure, shortened: as §1
row,Binder,SPOT peptide array binding signal intensity
1,PKRRAPPPVPKKPSS,290

# Biological target: SpHse1
# Experiment: as above
# Procedure, shortened: as §1
row,Binder,SPOT peptide array binding signal intensity
1,PKRRAPPPVPKKPSS,143

# Biological target: SpLsb1
# Experiment: as above
# Procedure, shortened: as §1
row,Binder,SPOT peptide array binding signal intensity
1,PKRRAPPPVPKKPSS,1820

# Biological target: SpLsb4
# Experiment: as above
# Procedure, shortened: as §1
row,Binder,SPOT peptide array binding signal intensity
1,PKRRAPPPVPKKPSS,1020

# Biological target: SpMyo1
# Experiment: as above
# Procedure, shortened: as §1
row,Binder,SPOT peptide array binding signal intensity
1,PKRRAPPPVPKKPSS,584

# Biological target: SpNbp2
# Experiment: as above
# Procedure, shortened: as §1
row,Binder,SPOT peptide array binding signal intensity
1,PKRRAPPPVPKKPSS,38.5

# Biological target: SpPex13
# Experiment: as above
# Procedure, shortened: as §1
row,Binder,SPOT peptide array binding signal intensity
1,PKRRAPPPVPKKPSS,11

# Biological target: SpRvs167
# Experiment: as above
# Procedure, shortened: as §1
row,Binder,SPOT peptide array binding signal intensity
1,PKRRAPPPVPKKPSS,803

# Biological target: SpSla1-D1-D2
# Experiment: as above
# Procedure, shortened: as §1
row,Binder,SPOT peptide array binding signal intensity
1,PKRRAPPPVPKKPSS,1990

# Biological target: SpSla1-D3
# Experiment: as above
# Procedure, shortened: as §1
row,Binder,SPOT peptide array binding signal intensity
1,PKRRAPPPVPKKPSS,≤ 0
